Where a name gives a salt, the structure may show the parent alone. The whole screen tested about 1,800 compounds, of which about 50 (3%) showed activity. The list comes from a sample in which actives are over-represented; it also holds similar structures and randomly drawn compounds. Values without a mark were called inactive.

This note sets out measurements from the supplement of paper PMC11060735.

The assay has as its system mouse p16Ink4a+/- lung fibroblasts (INKBRITE, bleomycin-injured). Nature of the assay: percentage of GFP+ (p16Ink4a+) fibroblasts among all cells in well; higher = less depletion of p16Ink4a+ cells, active = 20 or less. The conditions noted are these: 1 µM; 3 days.
As to `C[C@@H](Oc1cc(-n2cnc3ccc(CN4CCN(C)CC4)cc32)sc1C(N)=O)c1ccccc1C(F)(F)F`, the “percentage of GFP+” value is 27.8%.
Consider `Clc1ccc(C2(c3ccc(-c4cn[nH]c4)cc3)CCNCC2)cc1`, for which the “percentage of GFP+” value was 43.8%.
Consider `NC(=S)N/N=C/c1ncccc1N` [Triapine], for which the “percentage of GFP+” value was 17.4% (active).
As to `CC#C[C@]1(O)CC[C@H]2[C@@H]3CCC4=CC(=O)CCC4=C3[C@@H](c3ccc(N(C)C)cc3)C[C@@]21C` [Mifepristone], the “percentage of GFP+” value was 46.9%.
On to `COC1=C(OC)C(=O)C(CCCCCCCCCCO)=C(C)C1=O` [Idebenone], for which the “percentage of GFP+” value was 43.7%.
With `Cn1c(=O)n(-c2ccc(C(C)(C)C#N)cc2)c2c3cc(-c4cnc5ccccc5c4)ccc3ncc21` [Dactolisib], the “percentage of GFP+” value was 36%.
For the molecule `OCCn1cc(-c2cnc3nnn(Cc4ccc5ncccc5c4)c3n2)cn1`, the “percentage of GFP+” value is 41.7%.
In the case of `CC(C)c1nc(CN(C)C(=O)N[C@@H](CCN2CCOCC2)C(=O)N[C@H](CC[C@H](Cc2ccccc2)NC(=O)OCc2cncs2)Cc2ccccc2)cs1` [Cobicistat], the “percentage of GFP+” value was 43.4%.
In the case of `COc1ccc(COc2ccc(Cc3cnc(N)nc3N)cc2OC)cc1`, the “percentage of GFP+” value is 33.4%.
For the molecule `COc1ccc(C[C@H](NC(=O)[C@H](C)NC(=O)CN2CCOCC2)C(=O)N[C@@H](Cc2ccccc2)C(=O)[C@]2(C)CO2)cc1`, the “percentage of GFP+” value is 11.6% (active).
For `CCNC1=N[C@@H]2[C@@H](O)[C@H](O)[C@@H](CO)O[C@@H]2S1` [Thiamet G] the value was 56.9%.
For `O=NO` [Sodium Nitrite] the value was 52.2%.
For `C=CCc1cc(OC)c(O)c(C(=O)NCCO)c1` [Alibendol] the value was 42.5%.
Regarding `CC(C)c1cc(C(C)C)c(CC(=O)NS(=O)(=O)Oc2c(C(C)C)cccc2C(C)C)c(C(C)C)c1` [Avasimibe], the “percentage of GFP+” value was 53.1%.
As to `O=C(O)COCCN1CCN(C(c2ccccc2)c2ccc(Cl)cc2)CC1` (stereo unspecified) [Cetirizine], the “percentage of GFP+” value is 46.1%.
For `Nc1cccc2c1C(=O)N(C1CCC(=O)NC1=O)C2=O` (stereo unspecified) [Pomalidomide] the value was 46.7%.
For `CC(C)(F)C[C@H](N[C@@H](c1ccc(-c2ccc(S(C)(=O)=O)cc2)cc1)C(F)(F)F)C(=O)NC1(C#N)CC1` [Odanacatib] the value was 44.3%; for `CC(=O)SCC(Cc1ccccc1)C(=O)NCC(=O)OCc1ccccc1` (stereo unspecified) [Racecadotril], 45%.
For `Cc1cc(Nc2cc(CN3CCOCC3)c3nc(C)c(Cc4ccc(Cl)cc4F)n3n2)[nH]n1`, the “percentage of GFP+” value is 43.7%.
In the case of `Cc1[nH]c2ccccc2c1CCNCc1ccc(/C=C/C(=O)NO)cc1` [Panobinostat], the “percentage of GFP+” value was 2.9% (active).
For `CC(C)C[C@H](NC(=O)CNC(=O)c1cc(Cl)ccc1Cl)B(O)O` [Ixazomib], the “percentage of GFP+” value was 4.65% (active).
In the case of `Cc1nc(O)c(C#N)cc1-c1ccncc1` [Milrinone], the “percentage of GFP+” value was 37.8%.
For `CCCOc1ccc(C(=O)OCCN(CC)CC)cc1N` [Proparacaine] the value was 37.1%; for `COc1ccc([C@@H]2CC(=O)c3c(O)cc(O)cc3O2)cc1O` [Hesperetin], 47.8%; for `CC[C@]1(O)C[C@@H]2CN(CCc3c([nH]c4ccccc34)[C@@](C(=O)OC)(c3cc4c(cc3OC)N(C=O)[C@@H]3C45CCN4CC=C[C@](CC)([C@H]45)[C@@H](OC(C)=O)[C@]3(O)C(=O)OC)C2)C1` (stereo partly specified) [Vincristine], 16.5% (active).
`O=C(O)c1cc(-c2ccccc2)nc2ccccc12` [Cinchophen]: the “percentage of GFP+” value is 46.7%.
For `COC[C@H](NC(=O)c1cnc(C)s1)C(=O)N[C@@H](COC)C(=O)N[C@@H](Cc1ccccc1)C(=O)C1(C)CO1` (stereo partly specified) [Oprozomib] the value was 5.21% (active); for `COc1ccc(NS(=O)(=O)c2sc3ccc(Cl)cc3c2C)cc1N1CCNCC1`, 59.1%; for `Cn1cc(C2=C(c3cn(CCCSC(=N)N)c4ccccc34)C(=O)NC2=O)c2ccccc21`, 58.4%.
Regarding `COC(=O)c1ccc2c(/C(=N/c3ccc(N(C)C(=O)CN4CCN(C)CC4)cc3)c3ccccc3)c(O)[nH]c2c1` [Nintedanib], the “percentage of GFP+” value is 25.4%.
On to `CC(C)OC(=O)C(C)(C)Oc1ccc(C(=O)c2ccc(Cl)cc2)cc1` [Fenofibrate], for which the “percentage of GFP+” value is 45.5%.
For `Oc1ccc(/C=C/c2cc(O)cc(O)c2)cc1` [Resveratrol], the “percentage of GFP+” value was 42.8%.
As to `COc1ccc(CNC(=O)Nc2ncc([N+](=O)[O-])s2)cc1` [N-(4-Methoxybenzyl)-N'-(5-Nitro-1,3-Thiazol-2-Yl)Urea], the “percentage of GFP+” value was 43.1%.
For `CC(C)(C#N)c1cc(Cn2cncn2)cc(C(C)(C)C#N)c1` [Anastrozole] the value was 45.5%.
In the case of `CCN(CC)CCCC(C)Nc1c2ccc(Cl)cc2nc2ccc(OC)cc12` (stereo unspecified) [Quinacrine], the “percentage of GFP+” value is 46.6%.
Regarding `Nc1nccc(Oc2ccc(NC(=O)c3cncc(-c4ccc(F)cc4)c3O)cc2F)c1Cl`, the “percentage of GFP+” value is 49.5%.
Consider `COc1cc(-c2ncn(/C=C\C(=O)OC(C)C)n2)cc(C(F)(F)F)c1`, for which the “percentage of GFP+” value is 14.1% (active).
Turning to `CC(=O)Oc1cc2c(s1)CCN(C(C(=O)C1CC1)c1ccccc1F)C2` (stereo unspecified) [Prasugrel], the “percentage of GFP+” value is 49.3%.
For `CCc1c(Cl)c(O)c(Cl)c(O)c1C(=O)O[C@H]1[C@H](O)[C@H](OC)[C@H](OC/C2=C\C=C\C[C@H](O)/C(C)=C\[C@H](CC)[C@@H](O[C@@H]3OC(C)(C)[C@@H](OC(=O)C(C)C)[C@H](O)[C@@H]3O)/C(C)=C\C(C)=C/C[C@@H]([C@@H](C)O)OC2=O)O[C@@H]1C` [Fidaxomicin] the value was 50.9%.
For `C[C@@H]1CN(CC(=O)Nc2ccc3c(c2)Cc2cccc(-c4cc(=O)cc(N5CCOCC5)o4)c2S3)C[C@H](C)O1`, the “percentage of GFP+” value is 44.7%.
For `C[C@H](NC(=O)/C(C#N)=C/c1cccc(Br)n1)c1ccccc1`, the “percentage of GFP+” value was 43%.
As to `CN(C)c1ccc(C(=O)NCCCCCCC(=O)NO)cc1`, the “percentage of GFP+” value was 30.4%.
With `COc1ccc(S(=O)(=O)Nc2cccnc2Nc2ccc(O)cc2)cc1`, the “percentage of GFP+” value was 23%.
Turning to `CC(=O)Nc1ccc(C(=O)Nc2ccccc2N)cc1` [Tacedinaline], the “percentage of GFP+” value was 34.9%.
For `Nc1ccn([C@@H]2O[C@H](CO)[C@@H](O)[C@H]2O)c(=O)n1` [Cytidine] the value was 48.9%; for `CNC(=O)c1c(F)cccc1Nc1nc(Nc2cc3c(cc2OC)CCN3C(=O)CN(C)C)nc2[nH]ccc12`, 50.1%; for `CC[C@H](C)[C@H]1O[C@]2(CC[C@@H]1C)C[C@@H]1C[C@@H](C/C=C(\C)[C@@H](O[C@H]3C[C@H](OC)[C@@H](O[C@H]4C[C@H](OC)[C@@H](O)[C@H](C)O4)[C@H](C)O3)[C@@H](C)/C=C/C=C3\CO[C@@H]4[C@H](O)C(C)=C[C@@H](C(=O)O1)[C@]34O)O2` [Ivermectin], 37.9%.
In the case of `COc1c(C)c(C(=O)c2ccc(N)c(C(=O)O)c2)n2ccccc12`, the “percentage of GFP+” value is 39%.
On to `COC(=O)[C@]12CCC(C)(C)C[C@@H]1[C@@H]1C(=O)C=C3[C@]4(C)C=C(C#N)C(=O)C(C)(C)[C@@H]4CC[C@@]3(C)[C@]1(C)CC2` [Bardoxolone Methyl], for which the “percentage of GFP+” value was 5.23% (active).
As for `CN1CC[C@@H](c2c(O)cc(O)c3c(=O)cc(-c4ccccc4Cl)oc23)[C@@H]1CO`, the “percentage of GFP+” value is 20.2%.
For the molecule `CC(C)c1ccccc1Cc1cc(C(=O)Nc2ccc(S(=O)(=O)c3ccccc3C(C)(C)C)cc2)c(O)c(O)c1O`, the “percentage of GFP+” value is 16.4% (active).
On to `Cc1ccc(C(=O)Nc2ccc(CN3CCN(C)CC3)c(C(F)(F)F)c2)cc1C#Cc1cnc2[nH]ncc2c1` [Olverembatinib], for which the “percentage of GFP+” value was 17.2% (active).
Consider `O=C(/C=C/c1ccccc1)NC(NC(=S)Nc1ccc(Cl)cc1)C(Cl)(Cl)Cl` (stereo unspecified), for which the “percentage of GFP+” value is 58.3%.
On to `Cc1c(CN2CCN(C(=O)[C@H](C)O)CC2)sc2c(N3CCOCC3)nc(-c3cnc(N)nc3)nc12`, for which the “percentage of GFP+” value was 34.5%.
Turning to `CC(C)(C)c1ccc(C(=O)CCCN2CCC(OC(c3ccccc3)c3ccccc3)CC2)cc1` [Ebastine], the “percentage of GFP+” value is 56.5%.
`CCCCN(Cc1ccc(C(=O)NO)cc1)C(=O)Nc1ccccc1` [Nexturastat A]: the “percentage of GFP+” value is 47.5%.
With `NC(=O)c1noc([C@H](CCCC2CCCCC2)CC(=O)NO)n1`, the “percentage of GFP+” value is 47%.
Consider `Nc1nc(Cl)nc2c1ncn2[C@@H]1O[C@H](CO)[C@@H](O)[C@@H]1F` [Clofarabine], for which the “percentage of GFP+” value is 35.5%.
Consider `COc1ccc(Cn2ccc3ccc(C(=O)NO)cc32)cc1`, for which the “percentage of GFP+” value is 47.2%.
For `CC(C)c1cc(C(=O)N2Cc3ccc(CN4CCN(C)CC4)cc3C2)c(O)cc1O` [Onalespib] the value was 9.46% (active); for `CN(C)CCOC(c1ccccc1)c1ccccc1` [Diphenhydramine], 47.9%.
For the molecule `NC(Cc1c[nH]c2ccc(O)cc12)C(=O)O` (stereo unspecified) [5-hydroxytryptophan (5-HTP)], the “percentage of GFP+” value was 41.1%.
For `O=C(O)CCNC(=O)c1ccccc1` [Betamipron], the “percentage of GFP+” value is 46%.
On to `Cc1ccc(=O)n(-c2ccccc2)c1` [Pirfenidone], for which the “percentage of GFP+” value was 46%.
For `C[C@H](N[C@@H](CCc1ccccc1)C(=O)O)C(=O)N1CCC[C@H]1C(=O)O` [Enalaprilat] the value was 36.7%.
Take `O=C(O)c1cc(N=Nc2ccc(O)c(C(=O)O)c2)ccc1O` [Olsalazine]: the “percentage of GFP+” value was 43.3%.
`CO/N=C(/C(=O)N[C@@H]1C(=O)N2C(C(=O)O)=C(CSC(=O)c3ccco3)CS[C@H]12)c1csc(N)n1` [Ceftiofur HCl]: the “percentage of GFP+” value was 39.5%.
For `N#CC1(c2ccc(NC(=O)c3cccnc3NCc3ccncc3)cc2)CCCC1` [Apatinib] the value was 28%.
In the case of `COC(=O)[C@H](c1ccccc1Cl)N1CCc2sccc2C1` [Clopidogrel], the “percentage of GFP+” value was 36.5%.
Consider `COc1ccc(-c2nc(N3CCOCC3)c3sc(CN(C)c4ncc(C(=O)NO)cn4)cc3n2)cn1` [Fimepinostat], for which the “percentage of GFP+” value is 3.62% (active).
Turning to `CCOC(=O)N1CCC(=C2c3ccc(Cl)cc3CCc3cccnc32)CC1` [Loratadine], the “percentage of GFP+” value was 54.5%.
